An excerpt weighted towards active compounds, which were near 9.9% of everything screened.
SW480 rereplic = DNA re-replication induction in SW480 cells. hit rate 1.8% among 340,000. Potency, µM (titrated, usually from 46.1 µM), without a hit: at the top dose re-replication activation, usual class: activators. SW480 DNA re-replication, Hoechst DNA content imaging, 48 h; further: potency means the concentration at half of the fitted maximal effect; % of control where 0% means no effect; nearly all actives have a fitted effect of over 55% in size
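Image-based read-out: total Hoechst fluorescence of nuclei (405 nm excitation, 500-530 nm emission), with hits raising the fraction of high-intensity nuclei. SW480 colon cells incubated 48 hr with compounds at 37 C.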
MCF10A rereplic = induces DNA re-replication in MCF 10a normal breast cells. hit rate 2.9% among 350,000. Potency, µM (series often up to 46.1 µM), for inactives: top-dose activity, positive = re-replication, most hits filed as activators. MCF 10A DNA re-replication, Hoechst nuclear intensity, 48 h; further: potency means the concentration at half of the fitted maximal effect; % of control where 0% means no effect; nearly all actives have a fitted effect of over 50% in size
KB-V1 cytotox = KB-V1 MDR subline cytotoxicity; hit rate 3.4% among 400,000; Potency, µM (top dose mostly 46.1 µM), actives largely listed as cytotoxic; AID 1347076; KB-V1 MDR cells viability, CellTiter-Glo, 72 h; further: potency means the concentration at half of the fitted maximal effect; on the % scale 0 is the no-effect control and ±100 the full control effect; nearly all actives have a fitted effect of over 60% in size
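Drug-selected KB-V1 cells, grown in DMEM lacking phenol red with 10% FBS, receive compound titrations; after three days at 37 degrees C, surviving cell ATP is quantified by CellTiter-Glo luminescence and responses normalized and curve-fitted.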
IL1B secr inh = inhibitors of inflammasome signaling (IL-1 beta secretion); activity change, % at 57.5 µM; THP-1 LPS/ATP IL-1B secretion, AlphaLISA, 16 h; hits give low values; hit rate 4.7% among 360,000; in the data active means activity change below about -50%; inconclusive means mostly about -30% to -49%; further: on the % scale 0 is the no-effect control and ±100 the full control effect
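THP-1 cells pretreated 1 hr with compounds (up to 57.5 uM final), then stimulated with LPS (250 ng/mL final) plus ATP (1.25 mM final); secreted IL-1B measured by AlphaLISA after 16 hr, decreased signal indicating inhibition.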
KB-3-1 cytotox = kills parental KB-3-1 adenocarcinoma cells. KB-3-1 viability, CellTiter-Glo ATP luminescence, 72 h. Potency, µM (doses to about 46.1 µM), actives largely listed as cytotoxic. hit rate 1.4% among 400,000. AID 1347075; further: potency means the concentration at half of the fitted maximal effect; on the % scale 0 is the no-effect control and ±100 the full control effect; nearly all actives have a fitted effect of over 60% in size
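Here the drug-naive KB-3-1 line serves as comparator for MDR sub-line selectivity; cells received compound titrations, 72 h at 37 °C, then CellTiter-Glo readout.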
Active calls of the source: *; i = inactive; u = inconclusive; x = no result shown. Unless noted, the call rests on the fitted dose curve; in most records, active means well fitted curve in the direction sought with a large enough effect; inconclusive means small, poorly fitted or top-dose-only effect, or another doubt; inactive means no such curve, though single readings can be large; an effect the other way counts as inactive or inconclusive.

SMILES | SW480 rereplic | MCF10A rereplic | KB-V1 cytotox | IL1B secr inh | KB-3-1 cytotox
CC(C)C(c1nnnn1C1CCCC1)N1CCCc2ccccc21 (centres undefined) | 0.4% | 13.7% | i | 8.6 | i
CSc1ccccc1NC(=O)CN(Cc1ccc(Cl)cc1)S(C)(=O)=O | 0.8% | 2.5% | i | -63.4* | i
CCC1CCCCN1CCCNC(=O)c1ccc2c(c1)N(Cc1ccc(F)cc1)C(=O)c1ccccc1S2=O (centres undefined) | u | u | i | -57.9* | u
CC(C)(C)c1ccc(N2C(=N)SCC2=O)cc1 | u | 3.4% | i | 7.0 | i
O=C(Nc1ccc(S(=O)(=O)NCCc2ccccc2)cc1)c1ccc(Br)o1 | 2.9% | 14.0% | 10.3µM* | -4.5 | i
Cn1ccc2c(OCC(=O)NCc3ccccc3Cl)cccc2c1=O | x | x | i | x | i
Cc1ccc(C)c(S(=O)(=O)Nc2ccc(O)c3ccccc23)c1 | -3.7% | -1.0% | i | -11.7 | i
Cc1cc(=O)oc2c(C(=O)/C=C\c3cccs3)c(O)ccc12 | 7.2% | u | i | -98.9* | u
CN(c1ccccc1)S(=O)(=O)c1cccc(NC(=O)c2ccc(=O)[nH]n2)c1 | -8.4% | 10.3% | i | 3.7 | i
CC(=O)N[C@@H](CCC(=O)O)C(=O)O | 3.2% | 3.9% | x | x | x
COC(=O)c1ccc(COc2ccccc2/C=C(\C#N)C(=O)Nc2c(C)cccc2C)cc1 | 23.5% | 8.2µM* | u | -79.4* | u
CCOC(=O)N1CCC(NC(=O)c2cc3sccc3n2CC)CC1 | -6.8% | u | 23.1µM* | 18.8 | i
CC1=CC(=C(C#N)c2nc3ccccc3s2)C=C(C)N1c1ccc(F)cc1 | 6.0% | u | i | -8.7 | i
O=C(Nc1ccc(C(=O)O)cc1)/C(=C\c1ccc([N+](=O)[O-])cc1)NC(=O)c1ccco1 | x | x | i | -5.2 | i
CCCCNC(=S)N/N=C1\C(=O)c2cccc3cccc1c23 | 0.3% | 11.6% | u | -8.6 | i
CCOC(=O)c1sc(NC(=O)CCN2CCN(CC)CC2)c(C(=O)OCC)c1C | u | 21.9% | i | -214.9* | i
CCC12CN3CC(C)(CN(C1)C3c1ccc(O)cc1O)C2=O (centres undefined) | x | x | i | x | i
COc1cc(NC(=O)c2cccs2)c(OC)cc1NC(=O)Cc1ccccc1 | -1.3% | 19.1% | u | -53.9* | i
Cc1nn(C(C)(C)C)c(NC(=O)c2ccccc2)c1C#N | 10.4% | -3.9% | i | 10.1 | i
COc1cc(OC)nc(Oc2cc(/C=N/O)ccc2OC)n1 | 11.6µM* | u | u | 0.0 | u
O=C(O)CC1(CC(=O)NCc2cc(F)cc3c2OCOC3)CCCCC1 | -13.6% | 0.9% | i | 11.0 | i
CCc1ccc(CNCc2ccc(OCC(O)CN(C)Cc3ccccc3)cc2)nc1 (centres undefined) | u | u | u | -59.7* | u
O=C(Cc1cccc2ccccc12)NC(=S)Nc1cccc(C(=O)O)c1 | -23.5% | -3.2% | i | 0.0 | i
COC(=O)c1ccc(OCC2c3cc(OC)c(OC)cc3CCN2C(=O)c2ccco2)cc1 (centres undefined) | -7.0% | u | 6.51µM* | -52.6* | i
CCC(=O)N1CCc2cc(S(=O)(=O)CCC(=O)Nc3cc(Cl)ccc3OC)ccc21 | x | x | i | x | i
CC(OC(=O)Cc1c[nH]c2ccccc12)C(=O)Nc1ccccc1F (centres undefined) | -1.9% | 9.3% | i | 7.3 | i
C[C@H]1CN([C@@H](C)CO)C(=O)c2cc(Br)cnc2O[C@@H]1CN(C)S(C)(=O)=O | x | x | i | 9.7 | i
COc1ccc(-c2sc3ccc(N4CCOCC4)cc3c2C#CC2(O)CCCCC2)cc1 | u | u | i | 105.1 | u
COc1cc(/C=C2\SC(=Nc3ccccc3)NC2=O)cc(Cl)c1O | u | 20.6µM* | i | 31.3 | i
